Hits are enriched below; roughly 4.8% of the tested compounds scored in any of these assays.
HepG2 tox-1 – counter-screen for TGF-b inhibitors: cytotoxicity in HepG2 cells | HepG2 CAGA-GFP viability, ATP luminescence, 18 h | Potency, µM (series often up to 46.1 µM), without a hit: at the top dose activity change, negative = cytotoxicity, usual class: cytotoxic | actives 0.76% (n = 410,000) | AID 588856; also: potency is read from the fitted curve at half-maximal effect
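CellTiter-Glo luminescence gave cytotoxicity after 18 hours at 37 degrees C. The cells were HepG2 CAGA-GFP in 1% FBS DMEM, stimulated with 500 pg/mL TGF-beta after compound addition. %Activity was normalised to no-cell wells (complete cell-killing) and DMSO (no toxicity), and curves were fitted and classified.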
D3 antag – blocks the human D3 dopamine receptor. AID 652054. max response, negative = inhibition, %. actives 2.5% (n = 360,000). P35462. D3R cells, DiscoveRx beta-arrestin luminescence, antagonist mode; stronger effect = lower value; in the data active = max response below about -50%; inconclusive = no clear call, values can overlap the other calls; also: % is scaled to controls: 0 for no effect and ±100 for the full control effect
Target sequence (P35462 whole entry, looked up): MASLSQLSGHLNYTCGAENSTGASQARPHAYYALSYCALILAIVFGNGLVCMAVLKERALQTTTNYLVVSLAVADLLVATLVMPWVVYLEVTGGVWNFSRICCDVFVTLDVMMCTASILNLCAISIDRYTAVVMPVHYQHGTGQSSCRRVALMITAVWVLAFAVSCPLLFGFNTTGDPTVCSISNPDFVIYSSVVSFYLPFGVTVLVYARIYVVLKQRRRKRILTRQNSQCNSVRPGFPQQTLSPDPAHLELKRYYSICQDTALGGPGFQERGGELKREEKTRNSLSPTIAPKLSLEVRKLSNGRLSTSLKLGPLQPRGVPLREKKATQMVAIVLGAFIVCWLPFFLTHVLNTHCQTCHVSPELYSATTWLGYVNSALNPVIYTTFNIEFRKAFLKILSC
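Cells plated overnight at 1500 cells/well, then exposed to library compounds with dopamine controls for 90 minutes at 37 degrees C. DiscoveRx reagent added for 30–60 minutes at room temperature; luminescence read, quantitative HTS format.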
TGFb inhibitor – TGF-b pathway inhibition. HepG2 CAGA-GFP TGF-b/SMAD3 reporter, GFP fluorescence, 18 h; TGF-beta stimulated, 500 pg/mL final. Potency, µM (series often up to 46.1 µM), for the others: top-dose activity, negative = inhibition, usual class: inhibitors. actives 1.2% (n = 410,000). AID 588855; also: potency is read from the fitted curve at half-maximal effect; % is scaled to controls: 0 for no effect and ±100 for the full control effect; nearly all actives have a fitted effect of over 65% in size
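TGF-beta reporter screen: HEPG2 CAGA-GFP, 1% FBS, 500 pg/mL TGF-beta final, 18 h; per-cell GFP summed per well; curves fitted and categorized by class.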
S2 tox – viability counter-screen for ATXN expression inhibitors. S2 cells (HEK-293 line with an ATXN2-luciferase reporter) viability, CellTiter-Fluor protease fluorescence, 24 h. AID 651635. actives 0.49% (n = 400,000). Potency, µM (titrated, usually from 56.7 µM), hits mostly cytotoxic; also: potency is read from the fitted curve at half-maximal effect; nearly all actives have a fitted effect of over 40% in size
ATXN2 expr inh – reduces ATXN2 reporter expression in HEK-293 cells; AID 1745845; HEK-293 ATXN2-luciferase reporter, luminescence, 24 h; actives 0.72% (n = 360,000); Potency, µM (titrated, usually from 57 µM), without a hit: top-dose activity change, negative = inhibition, hits mostly inhibitors; also: potency is read from the fitted curve at half-maximal effect; % is scaled to controls: 0 for no effect and ±100 for the full control effect; nearly all actives have a fitted effect of over 55% in size
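qHTS (up to 57 uM final) was run with 24 h compound exposure of reporter cells at 37 °C. Each well was multiplexed: SteadyGlo luminescence measured ATXN2-luciferase expression after a fluorogenic Gly-Phe-AFC viability readout (25 uM final).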
D3 ag – agonists of human D3 dopamine receptor. max activation, %. P35462. D3R DiscoveRx beta-arrestin cells, luminescence, 90 min. AID 652048. actives 0.58% (n = 410,000); in the data active = max activation above about 30%; also: 0% is about no effect
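Agonist-mode cell screen: cells plated at 1500/well and incubated overnight at 37 °C, then exposed to library compounds for 90 min at 37 °C. Detection reagent was added for 30–60 min at room temperature, and luminescence was read.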
TGFb CAGA inh – TGF-b pathway inhibition, cherry-pick retest; Potency, µM (series often up to 46.1 µM), for inactives: at the top dose activity, negative = inhibition, actives largely listed as inhibitors; actives 63% (n = 1,600); HepG2 CAGA-GFP TGF-b reporter, GFP fluorescence, 18 h; cells stimulated with TGF-beta, 500 pg/mL; shares compounds with TGFb inhibitor; also: potency is read from the fitted curve at half-maximal effect; % is scaled to controls: 0 for no effect and ±100 for the full control effect; nearly all actives have a fitted effect of over 65% in size
HepG2 tox-2 – toxic to HepG2 cells in TGF-b counterscreen | shares compounds with TGFb inhibitor | HepG2 CAGA-GFP viability, ATP luminescence, 18 h; cells stimulated with TGF-beta, 500 pg/mL | Potency, µM (doses to about 46.1 µM), for inactives: at the top dose activity, negative = cytotoxicity, actives largely listed as inhibitors | actives 27% (n = 1,600); also: potency is read from the fitted curve at half-maximal effect; % is scaled to controls: 0 for no effect and ±100 for the full control effect; nearly all actives have a fitted effect of over 70% in size
CCL64 TGFb inh – orthogonal confirmation of TGF-b inhibitors in CCL64 cells; shares compounds with TGFb inhibitor; CCL64 CAGA-GFP reporter, TGF-b stimulated, GFP fluorescence, 18 h; Potency, µM (doses to about 46.1 µM), inactives show top-dose activity, negative = inhibition, actives largely listed as inhibitors; actives 41% (n = 1,600); AID 720536; also: potency is read from the fitted curve at half-maximal effect; nearly all actives have a fitted effect of over 65% in size
COP TGFb inh – blocks TGF-b signaling in HepG2 COP reporter; shares compounds with TGFb inhibitor; HepG2 COP-GFP TGF-b reporter, GFP fluorescence, 18 h; cells stimulated by added recombinant TGF-beta; Potency, µM (top dose mostly 46.1 µM), for inactives: at the top dose activity, negative = inhibition, usual class: inhibitors; actives 3% (n = 1,600); also: potency is read from the fitted curve at half-maximal effect; nearly all actives have a fitted effect of over 70% in size
* = called active by the depositor; i = inactive; ? = inconclusive; nt = no result shown; [ ] = another dose, or the depositor's remark. Unless noted, calls follow the shape of the dose curve; as a rule, active = well fitted curve in the direction sought with a large enough effect; inconclusive = small, poorly fitted or top-dose-only effect, or another doubt; inactive = no such curve, though single readings can be large; an effect the other way counts as inactive or inconclusive.

SMILES | HepG2 tox-1 | D3 antag | TGFb inhibitor | S2 tox | ATXN2 expr inh | D3 ag | TGFb CAGA inh | HepG2 tox-2 | CCL64 TGFb inh | COP TGFb inh
C(=C\c1ccccc1)/CN1CCN(C(c2nnnn2C2CCCC2)C2CC2)CC1 (configuration not stated) | -27% | ? | 7.9µM* | ? | 0% | -19 | ? | -24% | -15% | 12%
CCN(C[C@H]1N[C@@](C)(C(=O)OC)[C@H]2C(=O)N(Cc3ccccc3)C(=O)[C@@H]12)C(=O)Nc1ccc(Cl)cc1 | -5% | 8 | 0% | ? | -12% | 6 | nt | nt | nt | nt
CCOC(=O)C1=C(CSc2nccn2C)NC(=O)NC1c1cc(C)ccc1C (configuration not stated) | -51% | -3 | 11% | i | -10% | -9 | nt | nt | nt | nt
COc1ccc(-c2nn(C)c3sc(C(=O)NCCN(C)C)cc23)cc1OC | -16% | 2 | 12% | ? | ? | -2 | nt | nt | nt | nt
Cc1cccc(Cn2c(CNS(=O)(=O)c3ccc(C(C)C)cc3)nc3cccnc32)c1 | -21% | nt | ? | nt | nt | 13 | nt | nt | nt | nt
Cc1ccc(Cl)cc1N1CCN(C(=O)COc2cc(=O)n(C)c3ccccc23)CC1 | -37% | nt | ? | ? | -14% | 3 | nt | nt | nt | nt
CCCN1C2CCCC1CC(NC(=O)c1ccc(C(C)(C)C)cc1)C2 (configuration not stated) | -55% | -19 | 8% | i | nt | -9 | nt | nt | nt | nt
Cc1cc2c(c(-c3ccc(Cl)cc3)c1)OC(CNC(=O)Cc1c(C)noc1C)C2 (configuration not stated) | nt | nt | nt | i | nt | nt | nt | nt | nt | nt
Cc1ccc(S(=O)c2snnc2C)cc1 (configuration not stated) | -1% | 47 | 8% | i | 36% | 14 | nt | nt | nt | nt
CCOC(=O)C1CCCN(C(=O)Cc2ccc(C)cc2)C1 (configuration not stated) | 4% | 1 | 10µM* | i | -16% | 0 | -7% | -2% | 24% | -10%
C#CCN(C[C@H]1[C@H](OC(=O)Nc2cccs2)[C@H](OC(=O)Nc2cccs2)C[C@H]2C(=O)N(c3ccccc3)C(=O)[C@@H]12)S(=O)(=O)c1ccc(C)cc1 | 0% | -25 | -1% | i | 3% | -1 | nt | nt | nt | nt
CCCCSc1nc(C)cc(SCC(=O)N/N=C/c2cccc(OC)c2O)n1 | -26% | 116 | 7.9µM* | ? | 7.1µM* | 11 | 8.2µM* | ? | 12µM* | -1%
O=C(COC(=O)c1c2c(nc3ccccc13)/C(=C\c1cccs1)CCC2)Nc1ccccc1 | -4% | 43 | 11µM* | i | -23% | 38* | ? | ? | ? | 39%
O=C(CCNC(=O)c1ccc(Cl)cc1)NCC(c1ccco1)N1CCCCC1 (configuration not stated) | -4% | 0 | 3% | i | 3% | -1 | nt | nt | nt | nt
Cc1cc(N2CCN(C)CC2)ccc1NC(=O)c1c2c(nc3ccccc13)CCN(Cc1ccccc1)C2 | 10µM* | 0 | 10µM* | ? | -29%[11.3 µM] | -6 | 3.3µM* | 2.6µM* | 8.2µM* | 12µM*
COc1cc2c(c(OC)c1)C(c1cccc(F)c1F)CC(=O)N2 (configuration not stated) | 2% | nt | -3% | i | 2% | 5 | nt | nt | nt | nt
Cc1ccc(NS(=O)(=O)c2ccc(N3CCN(c4ccc(O)cc4)CC3)c([N+](=O)[O-])c2)c(C)c1 | -4% | 0 | 14µM* | i | ? | -29 | 12µM* | ? | ? | 69%
COc1ccccc1OCC(=O)N(Cc1ccc(N(C)C)cc1)CC1CCCO1 (configuration not stated) | -4% | nt | -15% | nt | nt | 0 | nt | nt | nt | nt
CC(=Nc1ccccc1)C1=C(O)C(Cc2ccc(F)cc2)NC1=O (configuration not stated) | -29% | 0 | -17% | ? | nt | -13 | nt | nt | nt | nt
CC(C)c1ccc(NS(=O)(=O)c2ccc3[nH]cc(C(=O)NC4CCCCC4)c(=O)c3c2)cc1 | -109% | nt | ? | nt | nt | -12 | nt | nt | nt | nt
Cc1cc(C)nc(N/N=C/c2sccc2C)n1 | -50% | 2 | -7% | i | 30% | -1 | nt | nt | nt | nt
O=C(N/N=C/c1ccccc1O)c1cccc2ccccc12 | -21% | 18 | 8.9µM* | i | nt | 4 | ? | ? | ? | 16%
COc1ccc(CNC(=O)[C@@H]2CC=C[C@@H]3CCN(Cc4ccc(Cl)c(Cl)c4)C(=O)[C@@H]32)cc1 | -13% | 0 | 16µM* | ? | ? | -14 | 21µM* | ? | ? | 30%
O=C(Nc1ccc([N+](=O)[O-])cc1)Nc1ccc(Cl)cc1F | 2.8µM* | -17 | 2.2µM* | i | ? | -5 | ? | ? | 4.1µM* | 26%
O=C(CSc1nc(-c2ccc(Cl)cc2)cs1)Nc1cccc([N+](=O)[O-])c1 | -31% | -6 | 10µM* | ? | nt | 2 | ? | ? | -5% | 59%
O=C1c2ccccc2C(=O)c2[nH]cnc21 | 5% | -2 | ? | ? | nt | 0 | nt | nt | nt | nt
COc1ccc(/C=C/C(=O)c2ccc(NC3=NCCCS3)cc2)cc1OC | -3% | -15 | 13µM* | i | -13% | -7 | 9.2µM* | 16µM* | 26µM* | -10%

From PubChem
